This is part of a sample that, as a whole, favours compounds with a hit. Of some 83,000 tested, about 20% had one in any assay.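 Negative percent growth values reflect cell death: -40 means 40% of the cells present at the start died, and -100 means all died.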 Values without a mark were called inactive. The source made the active and inactive calls. Rule for the calls: active = growth percent below 10; inactive = the rest.

Some test systems named below: DU-145 prostate; K-562 leukemia; MALME-3M melanoma; MDA-MB-231 breast; RXF 393 renal; SF-268 CNS; SF-295 CNS; SF-539 CNS; M14 melanoma; UACC-257 melanoma.
Experiment in all cases: NCI-60 one-dose screen, 48 h (100 = growth as untreated, 0 = no growth, -100 = all killed)
Details in all cases: 10 µM unless noted

As for `CC1=NNC(=O)C1C` (stereo not given), the growth with DU-145 prostate is 104%; with K-562 leukemia, 97.3%; in the assay with MALME-3M melanoma, 467%; in the assay on MDA-MB-231 breast, 109%; in the assay on RXF 393 renal it was 90.5%; in the assay with SF-268 CNS, 107%. For the same compound, the growth is 110% in the assay on SF-295 CNS, 111% in the assay with SF-539 CNS and 96.8% in the assay with M14 melanoma.
As to `NC(=S)N/N=C/c1ccc(OCc2ccccc2)cc1`, the growth is 85.3% in the assay with DU-145 prostate; 43.7% with K-562 leukemia; 56.2% with MALME-3M melanoma; 69.9% in the assay with MDA-MB-231 breast; 52.4% with RXF 393 renal; 80.9% in the assay on SF-268 CNS. Also, the growth in the assay with SF-295 CNS was 96%; in the assay with UACC-257 melanoma, 60.7%; in the assay on M14 melanoma, 71.6%.
Consider `Brc1cccc(-c2cc(-c3ccc4c(c3)OCCO4)[nH]n2)c1`, for which the growth was 21% [25 µM] in the assay with DU-145 prostate; 14.7% [25 µM] in the assay on K-562 leukemia; 49.1% [25 µM] in the assay on MALME-3M melanoma; 33.4% [25 µM] with MDA-MB-231 breast; -18.6% [25 µM] (active) in the assay with RXF 393 renal; 50.5% [25 µM] with SF-268 CNS. Moreover, the growth is 0.112% [25 µM] (active) with SF-295 CNS, -14.1% [25 µM] (active) in the assay with SF-539 CNS, 62.4% [25 µM] with UACC-257 melanoma and 20.9% [25 µM] in the assay on M14 melanoma.
On to `CCOC(=O)C(C#N)C1CCCCC1` (stereo not given), for which the growth in the assay on DU-145 prostate is 104%; with K-562 leukemia, 79.3%; in the assay on MALME-3M melanoma, 95.6%; in the assay with MDA-MB-231 breast, 81.3%; in the assay on RXF 393 renal, 99.3%; in the assay with SF-268 CNS, 91%. The figures for the growth in the assay on SF-295 CNS, in the assay on SF-539 CNS and in the assay on M14 melanoma were 93.5%, 122% and 101%, respectively.
As to `Cc1cc2cc3cc(C)c(N(C)C)cc3nc2cc1N(C)C`, the growth in the assay on DU-145 prostate was 25.4%; in the assay on K-562 leukemia, 41.5%; with MALME-3M melanoma, 28.4%; in the assay with MDA-MB-231 breast, 63.2%; with RXF 393 renal, 24%; in the assay with SF-268 CNS, 13.9%. Further, the growth in the assay on SF-295 CNS was 19.4%; in the assay with SF-539 CNS it was 8.78% (active); in the assay on M14 melanoma, 37.4%.
Regarding `Nc1cccc(NC(=O)C(=O)Nc2cccc(N)c2)c1`, the growth in the assay on DU-145 prostate is 107%; with K-562 leukemia, 95.3%; in the assay on MALME-3M melanoma, 141%; with MDA-MB-231 breast, 104%; with RXF 393 renal, 87.5%; in the assay on SF-268 CNS it was 101%. Further, the results for the growth with SF-295 CNS, with SF-539 CNS and in the assay on M14 melanoma were 98.1%, 111% and 87.4%, respectively.
For `CC1CN(C(C)C)C(=S)N(c2ccccc2)C1=O` (stereo not given), the growth in the assay with DU-145 prostate is 103%; in the assay with K-562 leukemia, 95.9%; in the assay with MALME-3M melanoma, 82%; in the assay on MDA-MB-231 breast, 90.4%; in the assay on RXF 393 renal, 102%; in the assay on SF-268 CNS, 98.8%. Also, the growth with SF-295 CNS is 108%; in the assay on SF-539 CNS it was 96.4%; in the assay with M14 melanoma it was 93.2%.
For the compound `CN(C)c1ccc(/C=C\C2=[N+](C)c3ccccc3C2(C)C)cc1`, the growth in the assay with DU-145 prostate is 16.3%; in the assay on K-562 leukemia, 90.8%; in the assay with MALME-3M melanoma it was 20.8%; in the assay with MDA-MB-231 breast, 23%; in the assay on RXF 393 renal, 37.3%; with SF-268 CNS, 6% (active). For the same compound, the growth is -23.9% (active) with SF-295 CNS, 22.1% in the assay with SF-539 CNS and 18% with M14 melanoma.
As to `O=C(Cc1ccccc1)c1ccc(Cl)cc1`, the growth was 119% with DU-145 prostate; 123% with K-562 leukemia; 105% in the assay on MALME-3M melanoma; 103% in the assay on MDA-MB-231 breast; 121% with RXF 393 renal; 111% in the assay on SF-268 CNS. In addition, the growth in the assay with SF-295 CNS was 103%; with SF-539 CNS, 107%; with M14 melanoma, 101%.
In the case of `COc1ccc(C(=O)COc2ccc(/C=C3\Oc4ccc(Cl)cc4C3=O)cc2)cc1`, the growth in the assay with DU-145 prostate was 107%; in the assay on K-562 leukemia, 16.7%; with MALME-3M melanoma it was 115%; with MDA-MB-231 breast, 86.8%; with RXF 393 renal it was 101%; with SF-268 CNS, 108%. Besides, the growth with SF-295 CNS is 92.7%; in the assay on SF-539 CNS, 86.3%; in the assay on UACC-257 melanoma, 89.9%; in the assay on M14 melanoma it was 104%.
For `C=C1C(=O)O[C@H]2[C@H]1CC/C(Cn1cc(Cc3c[nH]c4ccccc34)nn1)=C\CC[C@@]1(C)O[C@@H]21`, the growth was 20% with DU-145 prostate; -12.9% (active) with K-562 leukemia; -40.6% (active) with MALME-3M melanoma; 1.06% (active) in the assay on MDA-MB-231 breast; -33.3% (active) in the assay on RXF 393 renal; 35.1% in the assay with SF-268 CNS. Further, the growth with SF-295 CNS was 79.3%; in the assay on SF-539 CNS, -55.4% (active); in the assay with UACC-257 melanoma, 43.8%; with M14 melanoma, 10.2%.
With `CCC(=O)OCc1cccc(OC)c1`, the growth in the assay on DU-145 prostate is 111%; in the assay with K-562 leukemia, 62.4%; in the assay with MALME-3M melanoma, 116%; with MDA-MB-231 breast, 97.4%; in the assay with RXF 393 renal it was 103%; in the assay with SF-268 CNS it was 107%. Moreover, the growth is 104% in the assay with SF-295 CNS, 98% with SF-539 CNS and 96.3% in the assay with M14 melanoma.
For the compound `Cc1ccc(N)cc1F`, the growth in the assay with DU-145 prostate is 109%; in the assay on K-562 leukemia it was 99.1%; in the assay with MALME-3M melanoma it was 93.5%; in the assay on MDA-MB-231 breast it was 82%; in the assay with RXF 393 renal, 104%; in the assay with SF-268 CNS, 98.6%. Further, the values for the growth in the assay on SF-295 CNS, in the assay with SF-539 CNS and in the assay on M14 melanoma were 110%, 100% and 88.2%, respectively.
For `Fc1ccc(Cc2ccc(F)cc2)cc1`, the growth is 113% with DU-145 prostate; 96.7% with K-562 leukemia; 106% in the assay on MALME-3M melanoma; 107% in the assay on MDA-MB-231 breast; 118% in the assay on RXF 393 renal; 101% in the assay on SF-268 CNS. Besides, the growth in the assay with SF-295 CNS is 113%; with SF-539 CNS, 102%; in the assay with UACC-257 melanoma, 108%; in the assay with M14 melanoma it was 106%.
Take `CC1CN(Cc2ccco2)C(=S)N(c2ccccc2)C1=O` (stereo not given): the growth was 110% in the assay on DU-145 prostate; 62.7% with K-562 leukemia; 97.8% in the assay on MALME-3M melanoma; 106% in the assay on MDA-MB-231 breast; 111% in the assay on RXF 393 renal; 105% in the assay on SF-268 CNS. Also, the growth is 92.3% with SF-295 CNS, 90.8% in the assay with SF-539 CNS and 99.6% in the assay with M14 melanoma.
With `CCC(c1ccc(O)cc1)C(CC)c1ccc(O)c(F)c1` (stereo not given), the growth with DU-145 prostate was 97.6%; with K-562 leukemia, 47.4%; with MALME-3M melanoma, 85.2%; in the assay with MDA-MB-231 breast, 97.2%; in the assay on RXF 393 renal, 92.6%; in the assay with SF-268 CNS, 82.6%. Besides, the growth is 84.9% with SF-295 CNS, 89% in the assay on UACC-257 melanoma and 80.5% with M14 melanoma.
Turning to `CC(C)(C)n1cc(-c2ccnc(NCCNS(=O)(=O)c3ccccc3)c2)c(-c2cccc(O)c2)n1`, the growth with DU-145 prostate was 68.9%; in the assay on K-562 leukemia, 7.69% (active); in the assay with MALME-3M melanoma it was 59.4%; in the assay on MDA-MB-231 breast, 42.7%; in the assay with RXF 393 renal it was 61.6%; in the assay on SF-268 CNS, 63.3%. The growth was 48.3% with SF-295 CNS, 52.2% in the assay with SF-539 CNS, 65.8% in the assay with UACC-257 melanoma and 53.9% in the assay on M14 melanoma.
For `CNCc1cccc2c1OCCOCCOCCN(C)S(=O)(=O)c1ccc(cc1)-c1cnc(N)c(n1)C(=O)N2`, the growth in the assay with DU-145 prostate was 47.4%; in the assay on K-562 leukemia, 1.1% (active); in the assay on MALME-3M melanoma, 9.53% (active); with MDA-MB-231 breast, 69.1%; in the assay on RXF 393 renal it was -54.8% (active); in the assay with SF-268 CNS it was 69.4%. Moreover, the growth in the assay on SF-295 CNS was 87.6%; with UACC-257 melanoma, 63.4%; in the assay with M14 melanoma, 37.3%.
As to `CNC(=O)c1cc(Oc2ccc3nc(NC(=O)Nc4ccc(N5CCC(N(C)C)CC5)cc4)sc3c2)ccn1`, the growth was 74.1% in the assay on DU-145 prostate; 2.09% (active) with K-562 leukemia; 56.1% with MALME-3M melanoma; 85.6% in the assay on MDA-MB-231 breast; 61.5% in the assay on RXF 393 renal; 84.7% with SF-268 CNS. Further, the growth in the assay on SF-295 CNS is 98.9%; with SF-539 CNS, 73.4%; in the assay with UACC-257 melanoma it was 105%; in the assay on M14 melanoma, 94%.
In the case of `O=C(O)c1cccc2c1-c1ccccc1C2=O`, the growth in the assay on DU-145 prostate is 114%; in the assay with K-562 leukemia, 119%; in the assay on MALME-3M melanoma it was 85.8%; with MDA-MB-231 breast, 96%; in the assay with RXF 393 renal, 90.4%; in the assay on SF-268 CNS it was 105%. Further, the growth in the assay on SF-295 CNS was 96.6%; with SF-539 CNS, 97.9%; with M14 melanoma, 94.5%.
`CCCCCCCCCCCCCC1=NCCN1CCO`: the growth with DU-145 prostate was 116%; in the assay on K-562 leukemia it was 5.11% (active); in the assay with MALME-3M melanoma it was 104%; in the assay on MDA-MB-231 breast it was 51.3%; in the assay on RXF 393 renal, 59.5%; in the assay on SF-268 CNS, 152%. Moreover, the results for the growth in the assay on SF-295 CNS, with SF-539 CNS and with M14 melanoma were 136%, -70% (active) and 2.59% (active), respectively.

Source of the values: PubChem BioAssay (NCI).
